# Measured values published in PubChem BioAssay AID504841 (National Center for Advancing Translational Sciences (NCATS), 2011).
# Where “and” joins values, the source holds several entries; their conditions need not be identical. Equal entries are not always repeated. In all, about 1,100 compounds went through this assay and about 160 (15%) were called active. About 36% were inconclusive and are not listed. These entries were drawn from the full list. Unmarked numbers belong to inactive results. Calls follow the shape of the dose curve; as a rule, active = well fitted inhibition curve with a large enough effect; inconclusive = small, poorly fitted or top-dose-only effect; inactive = no such curve, though single readings can be large or run the other way.
# Target: ATP-dependent DNA helicase Q1 (Homo sapiens) (UniProt P46063)
# Sequence (P46063 whole entry, looked up): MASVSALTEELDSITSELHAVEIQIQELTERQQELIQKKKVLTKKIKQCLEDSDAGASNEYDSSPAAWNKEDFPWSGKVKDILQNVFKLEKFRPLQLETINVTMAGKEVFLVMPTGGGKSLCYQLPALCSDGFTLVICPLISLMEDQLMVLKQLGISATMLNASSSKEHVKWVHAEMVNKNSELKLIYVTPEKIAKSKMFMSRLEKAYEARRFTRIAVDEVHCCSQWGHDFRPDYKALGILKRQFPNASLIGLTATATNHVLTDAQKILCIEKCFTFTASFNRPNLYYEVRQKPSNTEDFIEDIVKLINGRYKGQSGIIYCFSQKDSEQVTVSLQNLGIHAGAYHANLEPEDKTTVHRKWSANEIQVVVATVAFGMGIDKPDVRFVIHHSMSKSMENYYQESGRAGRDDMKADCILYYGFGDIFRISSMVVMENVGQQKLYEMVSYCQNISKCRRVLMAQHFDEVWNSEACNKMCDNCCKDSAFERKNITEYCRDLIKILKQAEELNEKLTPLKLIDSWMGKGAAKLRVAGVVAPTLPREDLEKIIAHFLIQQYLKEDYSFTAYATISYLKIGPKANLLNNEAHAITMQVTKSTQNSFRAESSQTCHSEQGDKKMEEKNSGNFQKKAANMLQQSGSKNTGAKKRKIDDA
# Experiment: Confirmation qHTS Assay for Inhibitors of RecQ-Like Dna Helicase 1 (RECQ1) - Round 2 Cherry Picks; also: nearly all actives have a fitted effect of over 50% in size
# Conditions: recombinant RECQ1 DNA unwinding, red fluorescence; series mostly up to 119 µM; activity, negative = inhibition: at the top concentration
# From the text: Survival of cells and the faithful propagation of the genome depend on elaborate mechanisms of detecting and repairing DNA damage. Treatment of advanced cancer relies on radiation therapy or chemotherapy, which kill cancer cells by causing extensive DNA damage. It is often found, that cancer cells develop resistance to therapy through enhanced activity of DNA repair functions; this has led to an increased interest in developing drugs that interfere with DNA repair, which could sensitize cancer cells to conventional therapy. This validation qHTS assay pertains to human RECQ1, which is important in resolving abnormal DNA structures formed during replication or homologous recombination. Shutting down the expression of RECQ1 leads to chromosomal instability and higher radiation sensitivity in cultured cells. […] The validation assay was a fluorescence quenching based kinetic qHTS for RECQ1 Helicase DNA unwinding. The activity was measured as ATP-dependent separation of a 20-bp DNA duplex extended by 30-nt single-stranded tails (forked duplex). The forked DNA substrate was tagged with rhodamine fluorophore (carboxytetramethyl rhodamine, TAMRA) and BHQ-2 (Black Hole Quencher 2) dark quencher. Strand separation results in an increase in the fluorescence of TAMRA (excitation 525 nm, emission 598 nm). This substrate construct operates in a red-shifted region where very few compound library members have been noted to fluoresce (PubChem AIDs 593 and 594). An additional feature of the assay is the inclusion of 2.5 ug/ml poly (dIdC), to reduce interference by compounds such as DNA intercalators, a major source of false inhibitors. NIH Chemical Genomics Center [NCGC] NIH Molecular Libraries Probe Centers Network [MLPCN] MLPCN Grant: MH087284-01 Assay Submitter (PI): Opher Gileadi, Structural Genomics Consortium, University of Oxford
# Three uL of reaction buffer (25 mM Tris-HCl (pH 8.0), 5 mM NaCl, 2 mM MgCl2, 1mM DTT, 0.01% Tween- 20, and 2.5 ug/ml poly(dI-dC), including enzyme (50 nM RECQ1T1), were dispensed into a 1536-well Greiner black assay plate via solenoid-valve based nanoliter dispensers. Compounds (23 nl each in columns 5-48) and control (23 nl each in column 2 as dose-response) were transferred via a Kalypsys pintool equipped with a 1536-pin array. The plates were incubated for 15 min at room temperature, and then 1 ul of substrates (200 nM DNA and 2 mM ATP, final concentrations) was added to start the reaction. The plate was transferred into a ViewLux high-throughput CCD imager where the reaction progress was measured in a discontinuous kinetic mode (two reads spaced 2 hours apart, with intermediate room temperature incubation of the covered assay plate) by using standard red-fluorescence optics (excitation filter 525 nm, emission filter 598 nm). Enzyme-free and vehicle (DMSO) controls were included for signal normalization.
# % is scaled to controls: 0 for no effect and ±100 for the full control effect; potency is read from the fitted curve at half-maximal effect.
Structure (SMILES),"activity, negative = inhibition",Potency
COc1ccc2[nH]c3c(C)c4cc[n+](C)cc4c(C)c3c2c1,–,2.51 µM (active)
Oc1c(C=Nc2cccc3nsnc23)ccc2ccccc12,–,39.8 µM (active)
COc1ccc(NC(=O)CSc2nc(NS(=O)(=O)c3ccc(C)cc3)cc(=O)[nH]2)cc1,-17.4%,–
O=C1c2ccccc2C(=O)N1Cc1cc(-c2ccccc2Cl)no1,-18%,–
Cc1cccc(-n2nc3c(c2NC(=O)c2ccc(Br)o2)CSC3)c1C,-41.9%,–
COc1cc(C(=O)NCc2nnc(SCC(=O)Nc3nc4ccc(C)cc4s3)o2)cc(OC)c1OC,-7.03%,–
Oc1ccc(N=Cc2sc3ccccc3c2Cl)cc1,-11.5%,–
O=C(CSc1ccc(-c2ccco2)nn1)NCc1ccc2c(c1)OCO2,-23.4%,–
CC(C)C1N=C2c3ccccc3N=C(SCC(=O)c3ccc(O)c(O)c3)N2C1=O (stereo not drawn),–,3.16 µM (active)
COC(C(=O)Nc1ccc(S(=O)(=O)Nc2ccc(C)c(C)c2)cc1)c1ccccc1 (stereo not drawn),-14.3%,–
CC(Oc1cccc(NC(=O)c2cccs2)c1)C(=O)c1ccccc1 (stereo not drawn),-15.7%,–
CCC(c1nnnn1Cc1ccco1)N(Cc1cc2cc(OC)ccc2[nH]c1=O)C1CCCCC1 (stereo not drawn),-21.4%,–
COc1c(O)cc2oc(-c3ccc(O)c(O)c3)cc(=O)c2c1O,–,4.47 µM (active) and 2 µM (active)
CN1C(=O)/C(=C/c2ccco2)SC1=Nc1cccc(C(=O)O)c1,-25.9%,–
O=C(CN1CCN(c2ccc(O)cc2)CC1)Nc1cc(S(=O)(=O)N2CCOCC2)ccc1Cl,-16.7%,–
CCC(C)Cn1c(O)cc2nn(-c3nc4ccccc4s3)c(=O)c-2c1C (stereo not drawn),0.169%,–
CC(C)Cn1c(N)c(C(=O)NCc2cccs2)c2nc3ccccc3nc21,-24.6%,–

Structure (SMILES),"activity, negative = inhibition",Potency
COc1ccc(Cl)cc1C(=O)NNC(=S)NC(=O)/C=C/c1ccco1,-2.87%,–
COc1cccc(NC(=S)C(C#N)=C2N(C)c3ccccc3N2C)c1,-0.219%,–
Cc1ccc(Cc2cnc(N)s2)o1,-4.53%,–
CCN(CC)c1ccc2oc(=O)c(C)nc2c1,–,50.1 µM (active)
Cc1ccnc2nc(C(=O)Nc3nnc(-c4ccccc4)o3)nn12,-16.8%,–
NC1=NC(=O)C(Cc2cccc(Cl)c2Cl)S1 (stereo not drawn),-8.17%,–
c1ccc2c(NC3C4CC5CC(C4)CC3C5)nc(N3CCOCC3)nc2c1 (stereo not drawn),-24.3%,–
CCc1ccc2nc3sc(C(=O)Nc4nnc(CC)s4)c(N)c3cc2c1,–,39.8 µM (active)
CCCCOC(=O)c1ccc(NC(c2ccc(C)cc2)P(=O)(OC)OC)cc1 (stereo not drawn),-16.6%,–
O=C(NCCN1C(=O)S/C(=C\c2cccnc2)C1=O)c1ccc(S(=O)(=O)N2CCCC2)cc1,-0.658%,–
COCCNC(=O)Nc1ccc2nc(-c3ccco3)c(-c3ccco3)nc2c1,-28.3%,–
COc1ccc(OCC(=O)Nc2nnc(-c3ccco3)s2)cc1,-18.5%,–
COC(=O)Cc1cc(=O)n(-c2nc3ccccc3s2)[nH]1,-11.9%,–
O=C(NCCCN1CCCCCC1)c1ccc(N2CCCC2=O)cc1,-2.14%,–
COc1ccc(/C(N)=N/OC(=O)CCCc2ccccc2)cc1,-17.6%,–
CCc1cc(C(c2ccccc2OC)N2CCOCC2)c(NC(=O)c2ccccc2)s1 (stereo not drawn),-9.28%,–
